{"source": "the supplement of paper PMC8975748", "note": "Structures can show the parent of a compound that is named as a salt.", "data": [{"tested_on": "Saccharomyces cerevisiae BY4741 SeMeCo community", "assay": "z-score of subpopulation abundance vs DMSO median, subpopulation auxotrophic for L; higher = larger share of this subpopulation than in DMSO controls", "settings": "10 µM; 24 h; SM minimal medium; subpopulation (auxotrophy): L", "procedure": "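Fluorescent four-plasmid SeMeCo (self-establishing metabolically cooperating S. cerevisiae BY4741 community; plasmids pH-mRuby2, pL-mWasabi, pU-eCFP, pM-TagRFP657) was grown 24 h in minimal SM medium with each Selleck FDA-approved drug at 10 µM in 384-well plates. Cells were fixed and imaged by high-content confocal microscopy. For each auxotrophic subpopulation (and the prototroph), a z-score gives the deviation from the DMSO vehicle-control population median.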", "values": [{"smiles": "CS(=O)(=O)c1ccc([C@@H](O)[C@@H](CF)NC(=O)C(Cl)Cl)cc1", "note": "[Florfenicol]", "z-score of subpopulation abundance": -0.16}, {"smiles": "CN(C)C[C@@H]1CCn2cc(c3ccccc32)C2=C(C(=O)NC2=O)c2cn(c3ccccc23)CCO1", "z-score of subpopulation abundance": 1.34}, {"smiles": "CC(c1cc2ccccc2s1)N(O)C(N)=O", "note": "(stereo not given) [Zileuton]", "z-score of subpopulation abundance": 0.85}, {"smiles": "C[C@H]1O[C@@H](O[C@H]2[C@@H](O)C[C@H](O[C@H]3[C@@H](O)C[C@H](O[C@H]4CC[C@@]5(C)[C@H](CC[C@@H]6[C@@H]5C[C@@H](O)[C@]5(C)[C@@H](C7=CC(=O)OC7)CC[C@]65O)C4)O[C@@H]3C)O[C@@H]2C)C[C@H](O)[C@@H]1O", "note": "[Digoxin]", "z-score of subpopulation abundance": -0.7}, {"smiles": "Oc1c(Br)cc(Br)c2cccnc12", "note": "[Broxyquinoline]", "z-score of subpopulation abundance": 0.17}, {"smiles": "C=C1c2cccc(O)c2C(O)=C2C(=O)[C@]3(O)C(O)=C(C(N)=O)C(=O)[C@@H](N(C)C)[C@@H]3[C@@H](O)[C@H]12", "note": "[Methacycline HCl]", "z-score of subpopulation abundance": 1.08}, {"smiles": "CN1CCN(CCCN2c3ccccc3Sc3ccc(C(F)(F)F)cc32)CC1", "note": "[Trifluoperazine 2HCl]", "z-score of subpopulation abundance": -0.42}, {"smiles": "C(=C\\c1ccccc1)/CN1CCN(C(c2ccccc2)c2ccccc2)CC1", "note": "[Cinnarizine]", "z-score of subpopulation abundance": 0.22}, {"smiles": "CN1CCCN=C1/C=C/c1cccs1", "note": "[Pyrantel Pamoate]", "z-score of subpopulation abundance": -0.64}, {"smiles": "Oc1ccc(Cl)c2cccnc12", "note": "[Cloxiquine]", "z-score of subpopulation abundance": -1.33}, {"smiles": "CN1[C@@H](CC(=O)c2ccccc2)CCC[C@H]1C[C@H](O)c1ccccc1", "note": "[Lobeline hydrochloride]", "z-score of subpopulation abundance": -0.58}, {"smiles": "C=C1CCN([C@H](C)[C@](O)(Cn2cncn2)c2ccc(F)cc2F)CC1", "note": "[Efinaconazole]", "z-score of subpopulation abundance": 0.13}, {"smiles": "CC1(C)S[C@@H]2[C@H](NC(=O)Cc3ccccc3)C(=O)N2[C@H]1C(=O)O.CCN(CC)CCOC(=O)c1ccc(N)cc1", "note": "[Penicillin G Procaine]", "z-score of subpopulation abundance": 0.99}, {"smiles": "Cc1nc(Nc2ccc(F)cc2)nc(N2CCc3ccccc3C2C)c1C", "note": "(stereo not given) [Revaprazan Hydrochloride]", "z-score of subpopulation abundance": 0.02}, {"smiles": "Cc1ccc(C(=O)C(C)CN2CCCCC2)cc1", "note": "(stereo not given) [Tolperisone HCl]", "z-score of subpopulation abundance": -0.42}, {"smiles": "CCOC(=O)c1ccc(N)cc1", "note": "[Benzocaine hydrochloride]", "z-score of subpopulation abundance": -0.9}, {"smiles": "Cc1ncc([N+](=O)[O-])n1C", "note": "[Dimetridazole]", "z-score of subpopulation abundance": -1.34}, {"smiles": "CCOc1ccc2nc3cc(N)ccc3c(N)c2c1", "note": "[Ethacridine lactate monohydrate]", "z-score of subpopulation abundance": 1.84}, {"smiles": "Nc1ccc(S(=O)(=O)Nc2ccnn2-c2ccccc2)cc1", "note": "[Sulfaphenazole]", "z-score of subpopulation abundance": 0.58}, {"smiles": "CC[C@@]1(O)C(=O)OCc2c1cc1n(c2=O)Cc2cc3cc(O)ccc3nc2-1", "note": "[Hydroxy Camptothecine]", "z-score of subpopulation abundance": 2.31}, {"smiles": "COc1ccc2cc3[n+](cc2c1OC)CCc1cc2c(cc1-3)OCO2", "note": "[Berberine Sulfate]", "z-score of subpopulation abundance": -1.84}, {"smiles": "CCCCCCCCCCCCCCCCCCOP(=O)([O-])OC1CC[N+](C)(C)CC1", "note": "[Perifosine (KRX-0401)]", "z-score of subpopulation abundance": -0.46}, {"smiles": "Nc1ccc(S(=O)(=O)Nc2ncccn2)cc1", "note": "[Sulfadiazine]", "z-score of subpopulation abundance": 0.86}, {"smiles": "C[C@@H](O)[C@H]1C(=O)N2C(C(=O)O)=C(S[C@@H]3CN[C@H](CNS(N)(=O)=O)C3)[C@H](C)[C@H]12", "note": "[Doripenem Hydrate]", "z-score of subpopulation abundance": 0.82}, {"smiles": "CCCc1nc(C)c2c(=O)nc(-c3cc(S(=O)(=O)N4CCN(CC)CC4)ccc3OCC)[nH]n12", "note": "[Vardenafil HCl Trihydrate]", "z-score of subpopulation abundance": 0.04}, {"smiles": "CC1(C)S[C@@H]2[C@H](NC(=O)[C@H](N)c3ccc(O)cc3)C(=O)N2[C@H]1C(=O)O", "note": "[Amoxicillin trihydrate]", "z-score of subpopulation abundance": 0.15}, {"smiles": "CCCCCCCCc1ccc(CCC(N)(CO)CO)cc1", "note": "[Fingolimod]", "z-score of subpopulation abundance": -1.22}, {"smiles": "C[N+]1(C)CCC(OC(=O)C(O)(c2ccccc2)C2CCCC2)C1", "note": "(stereo not given) [Glycopyrrolate]", "z-score of subpopulation abundance": -0.73}, {"smiles": "C[C@H](NCc1ccc(OCc2cccc(F)c2)cc1)C(N)=O", "note": "[Safinamide Mesylate]", "z-score of subpopulation abundance": 0.79}, {"smiles": "CN[C@H](CC(C)C)C(=O)N[C@H]1C(=O)N[C@@H](CC(N)=O)C(=O)N[C@H]2C(=O)N[C@H]3C(=O)N[C@H](C(=O)N[C@H](C(=O)O)c4cc(O)cc(O)c4-c4cc3ccc4O)[C@H](O)c3ccc(c(Cl)c3)Oc3cc2cc(c3O[C@@H]2O[C@H](CO)[C@@H](O)[C@H](O)[C@H]2O[C@H]2C[C@](C)(N)[C@H](O)[C@H](C)O2)Oc2ccc(cc2Cl)[C@H]1O", "note": "[Vancomycin HCl]", "z-score of subpopulation abundance": -0.67}, {"smiles": "OB1OCc2cc(F)ccc21", "note": "[Tavaborole (AN-2690)]", "z-score of subpopulation abundance": 0.22}, {"smiles": "COc1cc(NS(=O)(=O)c2ccc(N)cc2)ncn1", "note": "[Sulfamonomethoxine]", "z-score of subpopulation abundance": 0}, {"smiles": "CC/C(=C(/CC)c1ccc(O)cc1)c1ccc(O)cc1", "note": "[Diethylstilbestrol]", "z-score of subpopulation abundance": -0.38}, {"smiles": "C[n+]1ccccc1/C=N/O", "note": "[Pralidoxime chloride]", "z-score of subpopulation abundance": -0.96}, {"smiles": "O=C(C1CCCCC1)N1CC(=O)N2CCc3ccccc3C2C1", "note": "(stereo not given) [Praziquantel]", "z-score of subpopulation abundance": 0.31}, {"smiles": "Cc1c(OCC(F)(F)F)ccnc1C[S@@+]([O-])c1nc2ccccc2[nH]1", "note": "[Dexlansoprazole]", "z-score of subpopulation abundance": 0.56}, {"smiles": "Clc1ccc2c(N3CCN(CCCN4CCN(c5ccnc6cc(Cl)ccc56)CC4)CC3)ccnc2c1", "note": "[Piperaquine phosphate]", "z-score of subpopulation abundance": 0.02}, {"smiles": "CCOC(=O)OC(C)OC1=C(C(=O)Nc2ccccn2)N(C)S(=O)(=O)c2ccccc21", "note": "(stereo not given) [Ampiroxicam]", "z-score of subpopulation abundance": -0.1}, {"smiles": "Cc1cccc(Nc2ccccc2C(=O)O)c1C", "note": "[Mefenamic Acid]", "z-score of subpopulation abundance": 0.31}, {"smiles": "CN1CCN(CCCN2c3ccccc3Sc3ccc(Cl)cc32)CC1", "note": "[Prochlorperazine dimaleate salt]", "z-score of subpopulation abundance": 0.41}]}]}
